{
  "source": "PubChem BioAssay (EPA / NIEHS)",
  "note": "Activity calls are given as the source filed them. The calls were made as follows: active = hit-call score of the fitted dose curve at least 0.9, where 1 is the maximum; inactive = score below 0.9.",
  "data": [
    {"read-out": "Interleukin 17A (IL17A), IL17A (gene 3605)", "experiment": "BSK_BT_xIL17A: BioMAP Diversity Plus: BT Assay for Interleukin 17A (IL17A) Biomarker Activity (AID 2284229)", "settings": "primary human B cells with PBMC", "summary_of_the_method": "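Chemicals were added to a human B cell and PBMC co-culture. After 24 h, secreted IL-17A was measured with Luminex xMAP. Curves were fitted in the positive direction, with DMSO wells as baseline.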", "values": [
      {"smiles": "ClC(Cl)=C(Cl)C(Cl)=C(Cl)Cl", "outcome": "inactive"},
      {"smiles": "BrCCBr", "outcome": "inactive"},
      {"smiles": "O=[N+]([O-])c1ccc2c3c(cccc13)CC2", "outcome": "inactive"},
      {"smiles": "CCOC(=O)/C=C(C)/C=C/C[C@@H](C)CCCC(C)C", "AC50": "20 µM (active)"},
      {"smiles": "CC(=O)C(Cl)C(=O)N(C)C", "note": "(centres undefined)", "outcome": "inactive"},
      {"smiles": "CCNc1nc(NC(C)(C)C)nc(SC)n1", "outcome": "inactive"},
      {"smiles": "OCc1ccco1", "outcome": "inactive"},
      {"smiles": "Nc1ccc(-c2ccc(N)c(Cl)c2)cc1Cl", "AC50": "12.8 µM (active)"},
      {"smiles": "CCOP(=S)(OCC)Oc1ccc(S(C)=O)cc1", "note": "(centres undefined)", "outcome": "inactive"},
      {"smiles": "O=C(O)C(F)(F)C(F)(F)C(F)(F)C(F)(F)C(F)(F)C(F)(F)F", "outcome": "inactive"},
      {"smiles": "CC1(C)Cc2cccc(O)c2O1", "outcome": "inactive"},
      {"smiles": "Nc1cccc2ccccc12", "outcome": "inactive"},
      {"smiles": "CC(C)c1ccc(CO)cc1", "outcome": "inactive"},
      {"smiles": "COP(=S)(OC)Oc1cc(Cl)c(Cl)cc1Cl", "outcome": "inactive"},
      {"smiles": "O=Cc1cccc(Oc2ccccc2)c1", "outcome": "inactive"},
      {"smiles": "CCSC(C)CC1CC(=O)C(C(CC)=NOC/C=C/Cl)=C(O)C1", "note": "(centres undefined)", "outcome": "inactive"},
      {"smiles": "O=S(=O)(c1ccc(Cl)cc1)c1ccc(Cl)cc1", "outcome": "inactive"},
      {"smiles": "CCOP(=S)(OCC)SCCS(=O)(=O)CC", "outcome": "inactive"},
      {"smiles": "COC[C@H](C)N(C(=O)CCl)c1c(C)csc1C", "outcome": "inactive"},
      {"smiles": "COc1cc(OC)nc(NC(=O)NS(=O)(=O)c2ncccc2C(=O)N(C)C)n1", "outcome": "inactive"},
      {"smiles": "Oc1ccc(-c2ccccc2)cc1", "outcome": "inactive"},
      {"smiles": "CC(C)CCCCCCOC(=O)c1ccccc1C(=O)OCCCCCCC(C)C", "outcome": "inactive"}
    ]},
    {"read-out": "Tumor necrosis factor (Homo sapiens) (UniProt P01375)", "experiment": "BSK_BT_xTNFa: BioMAP Diversity Plus: BT Assay for Tumor necrosis factor alpha (TNF-alpha) Biomarker Activity (AID 2284230)", "settings": "primary human B cells with PBMC", "summary_of_the_method": "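Read-out: Luminex xMAP quantitation of secreted TNF-alpha from a B cell/PBMC co-culture 24 h after compound addition. Signal analysed relative to DMSO vehicle, positive fitting direction.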", "values": [
      {"smiles": "ClC(Cl)=C(Cl)C(Cl)=C(Cl)Cl", "outcome": "inactive"},
      {"smiles": "BrCCBr", "outcome": "inactive"},
      {"smiles": "O=[N+]([O-])c1ccc2c3c(cccc13)CC2", "outcome": "inactive"},
      {"smiles": "CCOC(=O)/C=C(C)/C=C/C[C@@H](C)CCCC(C)C", "AC50": "30.6 µM (active)"},
      {"smiles": "CC(=O)C(Cl)C(=O)N(C)C", "note": "(centres undefined)", "AC50": "29.6 µM (active)"},
      {"smiles": "CCNc1nc(NC(C)(C)C)nc(SC)n1", "AC50": "20 µM (active)"},
      {"smiles": "OCc1ccco1", "outcome": "inactive"},
      {"smiles": "Nc1ccc(-c2ccc(N)c(Cl)c2)cc1Cl", "AC50": "20 µM (active)"},
      {"smiles": "CCOP(=S)(OCC)Oc1ccc(S(C)=O)cc1", "note": "(centres undefined)", "outcome": "inactive"},
      {"smiles": "O=C(O)C(F)(F)C(F)(F)C(F)(F)C(F)(F)C(F)(F)C(F)(F)F", "outcome": "inactive"},
      {"smiles": "CC1(C)Cc2cccc(O)c2O1", "outcome": "inactive"},
      {"smiles": "Nc1cccc2ccccc12", "outcome": "inactive"},
      {"smiles": "CC(C)c1ccc(CO)cc1", "outcome": "inactive"},
      {"smiles": "COP(=S)(OC)Oc1cc(Cl)c(Cl)cc1Cl", "outcome": "inactive"},
      {"smiles": "O=Cc1cccc(Oc2ccccc2)c1", "outcome": "inactive"},
      {"smiles": "CCSC(C)CC1CC(=O)C(C(CC)=NOC/C=C/Cl)=C(O)C1", "note": "(centres undefined)", "outcome": "inactive"},
      {"smiles": "O=S(=O)(c1ccc(Cl)cc1)c1ccc(Cl)cc1", "outcome": "inactive"},
      {"smiles": "CCOP(=S)(OCC)SCCS(=O)(=O)CC", "outcome": "inactive"},
      {"smiles": "COC[C@H](C)N(C(=O)CCl)c1c(C)csc1C", "outcome": "inactive"},
      {"smiles": "COc1cc(OC)nc(NC(=O)NS(=O)(=O)c2ncccc2C(=O)N(C)C)n1", "outcome": "inactive"},
      {"smiles": "Oc1ccc(-c2ccccc2)cc1", "outcome": "inactive"},
      {"smiles": "CC(C)CCCCCCOC(=O)c1ccccc1C(=O)OCCCCCCC(C)C", "outcome": "inactive"}
    ]}
  ]
}
